# Laboratory results: PubChem BioAssay AID488969 (Vanderbilt High Throughput Screening Facility, 2010)
# Over roughly 110,000 compounds, “z-score” has its median near -0.1; the highest 2% begin near 2. The full list was thinned out, with the highest values kept by preference. Active and inactive are the calls of the source.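 The calls were made as follows: active = z-score in the third read window above 3 or below -3; inactive = the rest.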
# Biological target: Metabotropic glutamate receptor 8 (Rattus norvegicus) (UniProt P70579)
# Sequence (P70579 whole entry, looked up): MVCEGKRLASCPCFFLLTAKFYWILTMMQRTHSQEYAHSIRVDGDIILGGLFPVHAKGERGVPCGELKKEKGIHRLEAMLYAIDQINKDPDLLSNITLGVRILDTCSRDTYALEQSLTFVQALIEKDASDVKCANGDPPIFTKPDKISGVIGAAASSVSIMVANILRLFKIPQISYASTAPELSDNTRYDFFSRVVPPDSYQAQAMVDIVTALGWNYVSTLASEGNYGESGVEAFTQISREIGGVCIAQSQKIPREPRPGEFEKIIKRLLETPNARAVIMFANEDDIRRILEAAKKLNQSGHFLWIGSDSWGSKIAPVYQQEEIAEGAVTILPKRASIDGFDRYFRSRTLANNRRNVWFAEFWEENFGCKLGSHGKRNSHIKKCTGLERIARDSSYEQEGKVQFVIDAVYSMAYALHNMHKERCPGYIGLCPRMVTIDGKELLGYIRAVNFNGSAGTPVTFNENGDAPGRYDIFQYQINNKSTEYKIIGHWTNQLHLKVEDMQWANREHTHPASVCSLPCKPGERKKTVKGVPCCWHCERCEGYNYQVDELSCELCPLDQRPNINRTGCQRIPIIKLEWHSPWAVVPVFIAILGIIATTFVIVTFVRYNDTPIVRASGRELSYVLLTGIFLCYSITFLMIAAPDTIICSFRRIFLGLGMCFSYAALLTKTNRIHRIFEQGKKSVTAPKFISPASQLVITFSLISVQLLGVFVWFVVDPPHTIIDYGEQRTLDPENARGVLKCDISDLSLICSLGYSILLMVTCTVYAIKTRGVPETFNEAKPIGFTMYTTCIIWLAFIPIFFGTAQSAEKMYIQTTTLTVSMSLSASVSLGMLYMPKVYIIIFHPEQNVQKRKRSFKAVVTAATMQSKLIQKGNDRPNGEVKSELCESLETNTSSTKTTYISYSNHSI
# Assay: rat mGluR8 modulators via GIRK flux, primary screen, cell-based, thallium flux, HTS (AID 488969)
# Settings: HEK293 rat mGluR8, GIRK (G protein-gated inwardly rectifying potassium channel) thallium flux, FluoZin2; at 10 µM; stronger effect = higher value; submaximal glutamate (EC20) added with thallium
row,Structure (SMILES),z-score
1,O=C(COc1ccc(CO)cc1Cl)Nc1ccc(F)cc1,0.647
2,COc1cccc(CNCCc2c[nH]c3ccccc23)c1OCc1ccccc1,1.32
3,O=C(NCc1ccccn1)c1c(Cl)cccc1Cl,0.0849
4,COc1ncnc2c1sc1nc(-c3ccccc3)c3c(c12)CCCC3,-0.0945
5,CCc1ccc(/C=C/C(=O)C2C(=O)c3ccccc3C2=O)cc1,3.92 (active)
6,Cc1ccc(CNCCC2=CCCCC2)cc1,2.07
7,COc1ccc(N(C)S(=O)(=O)c2cccc(C(=O)OCC(=O)Nc3sc4c(c3C#N)CCCCC4)c2)cc1,0.379
8,Cc1[nH]n(-c2ccc([N+](=O)[O-])cc2)c(=O)c1N=Nc1nc2ccccc2s1,2.47
9,Cc1cc(F)ccc1NCC(=O)Nc1ccccc1Br,1.92
10,CCC(=O)Nc1nc2ccccc2n1CCN(CC)CC,-0.0953
11,Cn1c(=O)[nH]c(=O)c2c1nc(NC1CCCCC1)n2Cc1ccccc1,0.331
12,O=C(O)C1C2C=CC(O2)C1C(=O)Nc1ccc(S(=O)(=O)N2CCc3ccccc32)cc1 (configuration not stated),-0.0204
13,O=C(NN=C1C2CC3CC(C2)CC1C3)c1cccs1,0.589
14,O=C(Nc1ccc(Br)c(C(F)(F)F)c1)c1ccccc1,0.42
15,Cc1ccc([N+](=O)[O-])cc1NC(=S)NC(=O)c1cccs1,2.46
16,CCOCc1c(C(=O)OCC(=O)Nc2ccc(C)c(S(=O)(=O)N(C)C)c2)oc2ccccc12,9.51 (active)
17,COc1ccc(Cn2nnnc2C(c2ccc(C)cc2)N2CCN(C3CCCC3)CC2)cc1 (configuration not stated),0.353
18,CN(C)c1nc2ccccc2c(N)c1-c1ccccc1,3.06 (active)
19,CCCCCNCc1ccc(Br)cc1,-0.224
20,O=C(CSc1ncnc2ccccc12)N1CCN(c2ccccc2)CC1,-0.0217
21,CSc1ccc(N2CCN(CCCNC(=O)Nc3ccccc3F)CC2)cc1,0.699
22,CCn1c(=N)n(CCOc2ccc(OC)cc2)c2ccccc21,-0.158
23,CN(CC(=O)Nn1cnnc1)S(=O)(=O)c1ccccc1,-0.262
24,CCOc1ccc(CCNC(=O)C2CCN(c3nnc(-n4cccc4)s3)CC2)cc1OCC,-1.57

row,Structure (SMILES),z-score
1,Cn1nnc(NC(=O)CSc2nnnn2-c2ccc(F)cc2)n1,0.0243
2,O=C(Nc1cc(C(F)(F)F)ccc1N1CCCCC1)c1cccc([N+](=O)[O-])c1,-0.0811
3,C=CCC(NCc1ccco1)c1ccc(OC)cc1OC (configuration not stated),-0.246
4,CNc1oc(-c2ccco2)nc1C#N,0.498
5,O=c1oc2ccccc2cc1-c1csc(NN=C2CCCC2)n1,-0.3
6,Clc1ccc(CSc2nc3ccncc3[nH]2)cc1,0.673
7,O=C(COC(=O)C1CC2C=CC1C2)Nc1ccc2c(c1)OC(F)(F)O2 (configuration not stated),4.04 (active)
8,CCCCn1c(SCC(=O)Nc2ccccc2C(F)(F)F)nc2ccsc2c1=O,0.00651
9,O=C(NNC(=O)C1CC1c1ccccc1)Nc1cccc(Cl)c1 (configuration not stated),-0.494
10,CCCCCn1c(N)c(-c2nc3ccccc3s2)c2c([N+](=O)[O-])nn(CC)c(=O)c21,-0.75
11,Cc1ccc(S(=O)(=O)N2CCN(CCO)CC2)cc1-c1nnc2c3ccccc3c(C)nn12,-0.156
12,Cc1ccc(S(=O)(=O)N2CCC(C(=O)N3CCC(C(=O)NCC4CCCO4)CC3)CC2)cc1 (configuration not stated),0.137
13,O=C(CSc1nnc(-c2ccccc2)n1-c1ccccc1)N1c2ccccc2Sc2ccccc21,-1.52
14,Fc1ccccc1CNC(=S)Nc1ccc(Cl)cc1,2.23
15,N=c1c(C(=O)NCc2ccco2)cc2c(=O)n3ccccc3nc2n1Cc1ccccc1,1.15
16,O=C(COC(=O)c1ccc2c(c1)C(=O)N(c1cccc3ncccc13)C2=O)c1ccc(Cl)cc1,-0.619
17,CCOc1ccc2nc(/N=C/c3c(C)[nH]n(-c4ccc(C)cc4)c3=O)sc2c1,10.6 (active)
18,CCC(=O)NC(=S)Nc1ccccc1C(F)(F)F,0.0622
19,O=C(NC(=S)NCCc1ccccc1)c1ccco1,13 (active)
20,CC1(C)Cc2c(ccc3ccccc23)-c2nnc(-c3cccnc3)n21,3.16 (active)
21,CCN1CCN(c2ccc(NC(=O)CCc3c(C)nc4c(-c5ccccc5)c(C)nn4c3C)cc2)CC1,3.06 (active)
22,Cc1ccc(Nc2cc(C)nc(NCc3ccccc3)n2)cc1,-0.326
23,COc1ccc(S(=O)(=O)N(CCc2ccccc2)CC(=O)N/N=C/c2ccc3c(c2)OCO3)cc1,-0.0021
24,CCOc1ccc2nc(NC(=O)CS(=O)(=O)c3ccc(C)cc3)sc2c1,-0.503

row,Structure (SMILES),z-score
1,Cc1ccc(NC(=S)N=Nc2c(O)n(C)c3ccc(S(=O)(=O)N4CCOCC4)cc23)cc1,3.93 (active)
2,O=C(/C=C/c1ccccc1)NC(NC(=S)Nc1cc(Cl)ccc1Cl)C(Cl)(Cl)Cl (configuration not stated),5.83 (active)
3,O=C(Nc1ccc(S(=O)(=O)NCc2ccccc2)cc1)c1ccc(Br)o1,0.32
4,Cc1ccc(-n2c(-c3ccccc3)n[nH]c2=S)cc1,0.357
5,C=CCn1c(SCC(=O)NCCc2ccccc2)nnc1C(C)NC(=O)c1cccs1 (configuration not stated),0.0814
6,Cc1ccc(-c2[nH]n3c(=O)c4c(nc3c2C)CCCC4)cc1,11 (active)
7,COCCNC(=O)CS(=O)Cc1nc(-c2ccc(Cl)cc2)oc1C (configuration not stated),0.00619
8,Cc1ccc(S(=O)(=O)NC2CCCC2)cc1C,-0.157
9,O=C(N/N=C\c1ccc(Cl)s1)c1cccs1,8.64 (active)
10,CCOC(=O)c1c(-c2ccccc2)nnn1-c1nc(OC)nc(N2CCOCC2)n1,-0.476
11,O=C(Nc1cccc(F)c1)NC1CCCCC1,0.258
12,Cc1nccn1CC(O)COc1ccccc1 (configuration not stated),-0.0583
13,O=C(N/C=C\c1ccccc1)NCc1ccc(Cl)cc1,0.197
14,COC(=O)c1ccc(NC(CC(C)C)C(=O)OC)c([N+](=O)[O-])c1 (configuration not stated),1.05
15,CC1CCN(c2cc(N3CCOCC3)c(F)cc2[N+](=O)[O-])CC1,-0.674
16,Cc1cccc(OCc2nnc(SCC(=O)N3CCc4ccccc43)n2C)c1,2.88
17,Cn1c(=NCC(O)COc2ccccc2)sc2ccccc21 (configuration not stated),2.27
18,Cc1cc(NC(=O)C(C)Oc2ccc(Cl)cc2Cl)n(-c2ccccc2)n1 (configuration not stated),-0.237
19,COCc1cc(=O)[nH]c(Nc2nc(C)c3cc(OC)ccc3n2)n1,-0.401
20,O=C(Nc1cccc(Cl)c1)Nc1nnc(-c2ccncc2)s1,-0.194
21,CCOc1ccccc1NC(=O)Cc1c(F)cccc1Cl,-0.491
22,CCOC(=O)C1CCCN(C(=O)c2cn(CC(C)C)c(=O)c3cc(OC)c(OC)cc23)C1 (configuration not stated),-0.759
23,Cc1nc2ccccn2c1C(=O)N/N=C/c1ccc2c(c1)OCO2,0.65
24,COC(=O)c1ccc(/C=N/N2CCN(Cc3ccc(C)cc3C)CC2)cc1,2.42

row,Structure (SMILES),z-score
1,CCOc1ccc(C2=NNC(c3cccs3)=Nc3ccc(OC)cc32)cc1,3.11 (active)
2,COC(=O)c1ccc(Oc2nc3c(c(=O)n(C)c(=O)n3C)n2CCC(C)C)cc1,1.63
3,CCc1cccc(NC(=O)COc2ccccc2)c1,0.78
4,O=C(C1CCN(S(=O)(=O)c2cccc3cccnc23)CC1)N1CCn2c1nc1ccccc12,-0.522
5,CC(C)CCOP(=O)(c1ccc(N(C)C)cc1)C(O)c1ccccn1 (configuration not stated),5.74 (active)
6,Cc1ccccc1C(=O)NNC(=S)Nc1cccc(C(F)(F)F)c1,-0.0547
7,COC(=O)c1ccccc1NC(=O)C1CC(c2ccccc2O)=NO1 (configuration not stated),2.57
8,O=C(CCCCl)NC(=S)Nc1cc(C(F)(F)F)ccc1N1CCOCC1,0.012
9,COc1ccc(C2C(C(N)=O)=C(C)Nc3nc(-c4cccc(Cl)c4)nn32)cc1OC (configuration not stated),4.01 (active)
10,O=C(Oc1ccc(Cl)c2cccnc12)c1ccco1,0.951
11,COc1ccc(Cn2cnc3sccc3c2=O)cc1,-0.167
12,CCC(C)NC(=O)Cn1c(COc2ccc(Cl)cc2Cl)nc2ccccc21 (configuration not stated),-2.32
13,CC(=O)c1ccc(OCCCC(=O)Nc2ccc(C)c(S(=O)(=O)N(C)C)c2)cc1,0.136
14,COc1ccc(N2CCN(C(=O)CSc3nnc4n3C(C)(C)Cc3ccccc3-4)CC2)cc1,-0.642
15,CCOc1ccccc1CN(Cc1ccco1)S(=O)(=O)c1ccc(-n2cnnn2)c(OC)c1,0.115
16,COC(=O)C1=NN(C(=O)c2ccc(Cl)cc2)C(O)(c2ccccc2)C1 (configuration not stated),11.5 (active)
17,O=C(NCc1cccs1)c1cc2c(s1)-c1ccccc1OC2,-0.399
18,CC1(C)Cc2cccc(OCC(=O)Nc3cccnc3)c2O1,0.958
19,CCc1ccc(/C=C(\Cl)c2nc3cc(Cl)ccc3c(=O)[nH]2)cc1,0.511
20,O=C(NNC(=O)c1cc(-c2ccccc2)n(-c2ccccc2)n1)c1cccc([N+](=O)[O-])c1,6.49 (active)
21,COc1ccc(C(=O)NC(=S)NC(C)C)cc1Br,1.79
22,O=C(CSc1nc(-c2ccc(F)cc2)cs1)N1CCc2ccccc21,-0.119
23,CC(=O)N1N=C(c2ccco2)CC1c1ccc(C)cc1 (configuration not stated),0.0902
24,CNC(=S)N1CCN(C(=O)C2CCCO2)CC1 (configuration not stated),-0.25

row,Structure (SMILES),z-score
1,O=C1CCCc2c1cc(C(=O)NC1CCSC1=O)c(=O)n2-c1ccccc1 (configuration not stated),-0.276
2,CC(=O)c1ccc(NC(=O)CSc2ccc(-c3ccc4c(c3)OCO4)nn2)cc1,-0.125
3,CC(C)N1C(=S)SC(C)(C)C1NO (configuration not stated),-0.154
4,CC(C)(C)NC(=O)COC(=O)c1ccccc1OCC(=O)Nc1ccc(Br)cc1,-0.154
5,COc1ccc(CSc2nc3ccccc3[nH]2)cc1,0.53
6,O=C(Cc1ccccc1)Nc1c[nH]c(=O)[nH]c1=O,-0.449
7,Cc1ccc(OCCNC(=O)/C=C/c2ccccc2)cc1C,-0.203
8,COCC(=O)Nc1cc([N+](=O)[O-])ccc1C,-0.258
9,O=C1C(Cl)=C(NCCCO)C(=O)c2ccccc21,-0.185
10,CC1CCCCC12NC(=O)N(CC(=O)Nc1sc3c(c1C(N)=O)CCC3)C2=O (configuration not stated),0.0207
11,O=S(=O)(c1ccc(Cl)c(F)c1)N1CCC(c2nc(-c3ccncc3)no2)CC1,8.06 (active)
12,COc1ccc(OC)c(/C=N/NC(=O)CN2CCSCC2)c1,0.045
13,COc1ccc(Cl)cc1NC(=O)NC(C)c1ccncc1 (configuration not stated),-0.275
14,O=C(CSc1nnc2scc(-c3ccccc3)n12)Nc1nsc(-c2ccccc2)n1,-0.713
15,Cc1cc(N2CCN(Cc3ccccc3)CC2)n2nc(C)c(-c3ccccc3)c2n1,0.0393
16,CCOC(=O)Nc1ccc(OC)cc1S(=O)(=O)N1CCCCC1,0.612
17,CN1CCC(N(C)C(=S)Nc2ccc(SC(F)F)cc2)CC1,-0.0288
18,C=CCn1cc(/C=N/NC(=O)COc2cccc3cccnc23)c2ccccc21,-0.515
19,O=C(NCCN1CCN(Cc2ccccc2)CC1)c1cc2c(=O)[nH]c3ccccc3c2s1,2.15
20,Cn1ncc2c(=O)n(CC(=O)NC34CC5CC(CC(C5)C3)C4)cnc21,-0.265
21,CC(NC(=S)Nc1ccccc1OC(F)F)C(C)(C)C (configuration not stated),-0.263
